Reference: PubChem BioAssay AID1159580 (chemical genetic matrix, 2015)
In all, about 5,500 compounds went through this assay and about 2,000 (36%) were called active. About 18% were inconclusive and are not listed. Rule as the data show it: active = normalized growth mostly below about 0.91 (no sharp cut-off); inconclusive = no clear call, values can overlap the other calls; inactive = mostly above about 0.92. The list shows a part of the results.

Assay: chemical genetic growth profiling, strain panel (AID 1159580);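 also: tested at 20 µM; growth read once vehicle control cultures reached saturation at 30 °C; 1 = growth at the plate median or of vehicle wells; lower values mean less growth of the strain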
Details: growth OD

Measured: normalized growth

COc1cc2c(cc1OC)[C@@H]1C(=O)c3ccc4c(c3O[C@@H]1CO2)C=CC(C)(C)O4
inactive: S. cerevisiae deletion strains, locus YKL009W, strain mrt4, stronger effect = lower value 0.999 | S. cerevisiae deletion strains, locus YKL068W, stronger effect = lower value 0.982 | S. cerevisiae deletion strains, locus YKL085W, strain MDH1 (second series), stronger effect = lower value 0.967 | S. cerevisiae deletion strains, locus YKL085W, strain MDH1, stronger effect = lower value 0.967 | S. cerevisiae deletion strains, locus YKL160W, strain elf1, stronger effect = lower value 0.973 | S. cerevisiae deletion strains, locus YKL190W, strain CNB1, stronger effect = lower value 0.986 | S. cerevisiae deletion strains, locus YKR001C, strain vps1, stronger effect = lower value 0.934 | S. cerevisiae deletion strains, locus YKR026C, strain gcn3, stronger effect = lower value 1.01 | S. cerevisiae deletion strains, locus YKR091W, strain srl3, stronger effect = lower value 1 | S. cerevisiae deletion strains, locus YLL001W, strain dnm1, stronger effect = lower value 0.992 | S. cerevisiae deletion strains, locus YLL026W, stronger effect = lower value 1.01 | S. cerevisiae deletion strains, locus YLL041C, strain sdh2, stronger effect = lower value 1.01 | S. cerevisiae deletion strains, locus YLR027C, strain aat2, stronger effect = lower value 0.982 | S. cerevisiae deletion strains, locus YLR039C, strain RIC1, stronger effect = lower value 0.891 | S. cerevisiae deletion strains, locus YLR058C, strain SHM2, stronger effect = lower value 0.983 | S. cerevisiae deletion strains, locus YLR102C, strain apc9, stronger effect = lower value 0.982 | S. cerevisiae deletion strains, locus YLR113W, strain HOG1, stronger effect = lower value 0.898 | S. cerevisiae deletion strains, locus YLR221C, strain rsa3, stronger effect = lower value 0.983 | S. cerevisiae deletion strains, locus YLR258W, strain gsy2, stronger effect = lower value 0.994 | S. cerevisiae deletion strains, locus YLR262C, strain YPT6 (second series), stronger effect = lower value 0.868 | S. cerevisiae deletion strains, locus YLR262C, strain YPT6, stronger effect = lower value 0.916 | S. cerevisiae deletion strains, locus YLR268W, strain sec22, stronger effect = lower value 0.97 | S. cerevisiae deletion strains, locus YLR320W, strain mms22, stronger effect = lower value 0.89 | S. cerevisiae deletion strains, locus YLR330W, strain CHS5, stronger effect = lower value 0.986 | S. cerevisiae deletion strains, locus YLR342W, strain FKS1 (second series), stronger effect = lower value 0.943 | S. cerevisiae deletion strains, locus YLR342W, strain FKS1, stronger effect = lower value 0.946 | S. cerevisiae deletion strains, locus YLR357W, strain rsc2, stronger effect = lower value 0.992 | S. cerevisiae deletion strains, locus YLR370C, strain arc18, stronger effect = lower value 1.01 | S. cerevisiae deletion strains, locus YLR371W, strain rom2, stronger effect = lower value 0.961 | S. cerevisiae deletion strains, locus YLR384C, strain iki3, stronger effect = lower value 1.03 | S. cerevisiae deletion strains, locus YLR418C, strain cdc73, stronger effect = lower value 0.962 | S. cerevisiae deletion strains, locus YML016C, strain PPZ1, stronger effect = lower value 0.981 | S. cerevisiae deletion strains, locus YML032C, strain rad52, stronger effect = lower value 0.964 | S. cerevisiae deletion strains, locus YML120C, strain ndi1, stronger effect = lower value 0.979 | S. cerevisiae deletion strains, locus YML124C, strain tub3, stronger effect = lower value 0.982 | S. cerevisiae deletion strains, locus YMR058W, strain fet3, stronger effect = lower value 0.978 | S. cerevisiae deletion strains, locus YMR078C, strain ctf18, stronger effect = lower value 0.952 | S. cerevisiae deletion strains, locus YMR125W, strain sto1, stronger effect = lower value 1.02 | S. cerevisiae deletion strains, locus YMR129W, stronger effect = lower value 0.995 | S. cerevisiae deletion strains, locus YMR205C, strain PFK2, stronger effect = lower value 0.92 | S. cerevisiae deletion strains, locus YMR223W, strain ubp8, stronger effect = lower value 0.954 | S. cerevisiae deletion strains, locus YMR231W, strain pep5, stronger effect = lower value 1.02 | S. cerevisiae deletion strains, locus YMR263W, strain SAP30, stronger effect = lower value 1 | S. cerevisiae deletion strains, locus YMR307W, strain GAS1, stronger effect = lower value 0.86 | S. cerevisiae deletion strains, locus YNL067W, strain RPL9B, stronger effect = lower value 1.01 | S. cerevisiae deletion strains, locus YNL071W, strain lat1, stronger effect = lower value 0.942 | S. cerevisiae deletion strains, locus YNL128W, strain TEP1, stronger effect = lower value 0.995 | S. cerevisiae deletion strains, locus YNL153C, strain GIM3, stronger effect = lower value 1.02 | S. cerevisiae deletion strains, locus YNL183C, strain NPR1, stronger effect = lower value 0.896 | S. cerevisiae deletion strains, locus YNL209W, strain ssb2, stronger effect = lower value 1.03 | S. cerevisiae deletion strains, locus YNL233W, strain BNI4, stronger effect = lower value 1 | S. cerevisiae deletion strains, locus YNL248C, strain rpa49, stronger effect = lower value 1.02 | S. cerevisiae deletion strains, locus YNL250W, strain rad50, stronger effect = lower value 0.972 | S. cerevisiae deletion strains, locus YNL271C, strain bni1, stronger effect = lower value 0.963 | S. cerevisiae deletion strains, locus YNL298W, strain CLA4, stronger effect = lower value 0.984 | S. cerevisiae deletion strains, locus YNL307C, strain MCK1, stronger effect = lower value 0.929 | S. cerevisiae deletion strains, locus YNL322C, strain KRE1 (second series), stronger effect = lower value 1.02 | S. cerevisiae deletion strains, locus YNL322C, strain KRE1, stronger effect = lower value 0.987 | S. cerevisiae deletion strains, locus YNR049C, strain mso1, stronger effect = lower value 1.01 | S. cerevisiae deletion strains, locus YNR052C, strain pop2, stronger effect = lower value 0.951 | S. cerevisiae deletion strains, locus YOL006C, strain TOP1, stronger effect = lower value 0.908 | S. cerevisiae deletion strains, locus YOL012C, strain htz1 1.09 | S. cerevisiae deletion strains, locus YOL147C, strain pex11, stronger effect = lower value 0.969 | S. cerevisiae deletion strains, locus YOR001W, strain rrp6, stronger effect = lower value 0.997 | S. cerevisiae deletion strains, locus YOR061W, strain CKA2, stronger effect = lower value 0.987 | S. cerevisiae deletion strains, locus YOR069W, strain VPS5, stronger effect = lower value 0.985 | S. cerevisiae deletion strains, locus YOR070C, strain gyp1, stronger effect = lower value 1.01 | S. cerevisiae deletion strains, locus YOR080W, strain dia2, stronger effect = lower value 1.02 | S. cerevisiae deletion strains, locus YOR083W, strain WHI5, stronger effect = lower value 0.943 | S. cerevisiae deletion strains, locus YOR106W, strain vam3, stronger effect = lower value 0.98 | S. cerevisiae deletion strains, locus YOR136W, strain idh2, stronger effect = lower value 0.983 | S. cerevisiae deletion strains, locus YOR144C, strain elg1, stronger effect = lower value 0.979 | S. cerevisiae deletion strains, locus YOR184W, strain ser1, stronger effect = lower value 0.899 | S. cerevisiae deletion strains, locus YOR231W, strain MKK1, stronger effect = lower value 0.953 | S. cerevisiae deletion strains, locus YOR265W, strain rbl2, stronger effect = lower value 1.01 | S. cerevisiae deletion strains, locus YOR270C, strain vph1, stronger effect = lower value 0.922 | S. cerevisiae deletion strains, locus YOR290C, strain snf2, stronger effect = lower value 1.01 | S. cerevisiae deletion strains, locus YOR316C, strain cot1, stronger effect = lower value 0.966 | S. cerevisiae deletion strains, locus YPL051W, strain arl3, stronger effect = lower value 0.973 | S. cerevisiae deletion strains, locus YPL055C, strain LGE1, stronger effect = lower value 0.995 | S. cerevisiae deletion strains, locus YPL078C, strain atp4, stronger effect = lower value 1.01 | S. cerevisiae deletion strains, locus YPL106C, strain sse1, stronger effect = lower value 1.06 | S. cerevisiae deletion strains, locus YPL240C, strain hsp82, stronger effect = lower value 1.04 | S. cerevisiae deletion strains, locus YPL241C, strain CIN2, stronger effect = lower value 0.986 | S. cerevisiae deletion strains, locus YPL256C, strain CLN2, stronger effect = lower value 0.928 | S. cerevisiae deletion strains, locus YPR119W, strain clb2, stronger effect = lower value 0.983 | S. cerevisiae deletion strains, locus YPR141C, strain kar3, stronger effect = lower value 0.95 | S. cerevisiae deletion strains, locus YPR163C, strain tif3, stronger effect = lower value 0.975 | S. cerevisiae deletion strains, locus YPR167C, strain met16, stronger effect = lower value 0.967 | S. cerevisiae deletion strains, strain wtn01, stronger effect = lower value 0.971 | S. cerevisiae strains, strain wild type, stronger effect = lower value 0.984
